Measured values: the supplement of paper PMC11732987, “Enantioselective OTUD7B fragment discovery through chemoproteomics screening and high-throughput optimisation” (Communications Chemistry, 2025)

Columns and labels:
Test in all cases: log2 ratio of Biotin-Ahx-Ub-VS probe labelling (fragment/DMSO); higher = less target engagement (more negative = stronger competition), active = hit call of the paper (q ≤ 0.05, log2 ratio ≤ -1)
Conditions in all cases: compound concentration: 200 uM; treatment time: 3 h
[1] = target: T1, ALG13 (UniProt Q9NP73)
T1 sequence (whole entry): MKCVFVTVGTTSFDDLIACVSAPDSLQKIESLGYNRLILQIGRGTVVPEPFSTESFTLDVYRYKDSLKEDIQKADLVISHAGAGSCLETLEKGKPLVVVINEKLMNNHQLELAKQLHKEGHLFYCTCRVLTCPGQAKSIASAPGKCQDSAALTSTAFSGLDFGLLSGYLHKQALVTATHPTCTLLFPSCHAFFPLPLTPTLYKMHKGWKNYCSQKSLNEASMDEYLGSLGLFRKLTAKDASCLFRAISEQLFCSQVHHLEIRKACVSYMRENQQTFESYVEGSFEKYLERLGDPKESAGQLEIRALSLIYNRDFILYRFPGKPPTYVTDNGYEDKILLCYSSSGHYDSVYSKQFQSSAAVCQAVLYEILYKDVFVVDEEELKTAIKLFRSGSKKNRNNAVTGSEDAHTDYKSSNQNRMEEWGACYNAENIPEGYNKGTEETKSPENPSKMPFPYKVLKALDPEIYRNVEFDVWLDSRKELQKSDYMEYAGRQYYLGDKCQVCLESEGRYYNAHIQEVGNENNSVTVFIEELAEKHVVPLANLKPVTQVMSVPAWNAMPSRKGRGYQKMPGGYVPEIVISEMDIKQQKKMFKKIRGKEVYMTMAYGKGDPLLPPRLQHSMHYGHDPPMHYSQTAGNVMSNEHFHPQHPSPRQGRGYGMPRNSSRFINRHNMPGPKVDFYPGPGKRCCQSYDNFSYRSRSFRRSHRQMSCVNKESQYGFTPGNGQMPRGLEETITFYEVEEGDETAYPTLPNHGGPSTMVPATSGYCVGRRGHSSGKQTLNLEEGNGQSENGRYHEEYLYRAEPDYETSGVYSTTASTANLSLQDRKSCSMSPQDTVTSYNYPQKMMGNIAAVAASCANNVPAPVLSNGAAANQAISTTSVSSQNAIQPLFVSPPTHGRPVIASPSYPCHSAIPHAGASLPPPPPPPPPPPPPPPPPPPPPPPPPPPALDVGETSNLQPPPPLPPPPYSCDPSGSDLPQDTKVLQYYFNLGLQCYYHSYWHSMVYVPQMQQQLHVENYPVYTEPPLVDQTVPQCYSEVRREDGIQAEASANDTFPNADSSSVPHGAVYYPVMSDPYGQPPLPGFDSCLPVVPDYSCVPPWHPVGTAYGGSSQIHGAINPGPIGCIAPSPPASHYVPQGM
Outline: (§1)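 HEK293T lysate (495 µg per sample, in Tris/CHAPS/IGEPAL buffer with protease inhibitors) was exposed in triplicate for 3 h to fragment at 200 µM or to vehicle, then to Biotin-Ahx-Ub-VS at 0.5 µM final for 1 h. Labelled DUBs were enriched on NeutrAvidin, digested with LysC and trypsin, and analysed by diaPASEF LC-MS/MS. Spectronaut label-free quantities were normalised to the global median, and values are average log2 ratios of fragment over vehicle from an unpaired t-test. Only proteins with ≥2 unique peptides were used.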

[2] = target: ATXN3 (UniProt P54252)
Outline: as §1

[3] = target: T2, BAP1 (UniProt Q92560)
T2 sequence (whole entry): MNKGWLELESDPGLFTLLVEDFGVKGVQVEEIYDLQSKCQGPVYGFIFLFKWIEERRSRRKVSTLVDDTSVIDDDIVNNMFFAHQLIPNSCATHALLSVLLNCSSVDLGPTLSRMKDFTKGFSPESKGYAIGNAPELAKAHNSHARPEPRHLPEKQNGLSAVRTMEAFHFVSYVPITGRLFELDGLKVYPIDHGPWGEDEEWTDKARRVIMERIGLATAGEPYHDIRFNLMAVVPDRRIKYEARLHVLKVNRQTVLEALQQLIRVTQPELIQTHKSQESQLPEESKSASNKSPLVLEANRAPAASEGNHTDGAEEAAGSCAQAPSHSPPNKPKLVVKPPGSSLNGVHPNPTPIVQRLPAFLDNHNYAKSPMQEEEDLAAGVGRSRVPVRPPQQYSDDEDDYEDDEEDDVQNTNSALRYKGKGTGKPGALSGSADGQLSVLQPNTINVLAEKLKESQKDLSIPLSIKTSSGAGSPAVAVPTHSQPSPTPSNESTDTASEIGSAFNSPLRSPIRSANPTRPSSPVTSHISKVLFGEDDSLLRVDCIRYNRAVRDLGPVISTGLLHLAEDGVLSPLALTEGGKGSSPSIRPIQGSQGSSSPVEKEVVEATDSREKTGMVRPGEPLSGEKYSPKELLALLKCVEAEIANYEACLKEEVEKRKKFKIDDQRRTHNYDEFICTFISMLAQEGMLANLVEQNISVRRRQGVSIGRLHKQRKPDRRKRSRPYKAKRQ
Outline: as §1

[4] = target: EIF3F (UniProt O00303)
Outline: as §1

[5] = target: EIF3H (UniProt O15372)
Outline: as §1

[6] = target: T3, FAM105A (UniProt Q9NUU6)
T3 sequence (whole entry): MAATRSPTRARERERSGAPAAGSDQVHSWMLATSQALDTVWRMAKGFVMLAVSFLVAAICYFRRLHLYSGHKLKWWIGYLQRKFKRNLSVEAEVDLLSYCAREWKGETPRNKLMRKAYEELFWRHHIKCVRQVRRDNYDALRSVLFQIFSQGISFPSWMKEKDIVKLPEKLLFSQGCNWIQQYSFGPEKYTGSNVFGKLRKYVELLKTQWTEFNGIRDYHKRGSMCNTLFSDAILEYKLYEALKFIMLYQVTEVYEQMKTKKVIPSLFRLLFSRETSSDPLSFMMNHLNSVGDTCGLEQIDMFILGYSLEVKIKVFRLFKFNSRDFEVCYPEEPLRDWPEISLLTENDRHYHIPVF
Outline: as §1

[7] = target: OTUB1 (UniProt Q96FW1)
Outline: as §1

[8] = target: T4, OTUD4 (UniProt Q01804)
T4 sequence (whole entry): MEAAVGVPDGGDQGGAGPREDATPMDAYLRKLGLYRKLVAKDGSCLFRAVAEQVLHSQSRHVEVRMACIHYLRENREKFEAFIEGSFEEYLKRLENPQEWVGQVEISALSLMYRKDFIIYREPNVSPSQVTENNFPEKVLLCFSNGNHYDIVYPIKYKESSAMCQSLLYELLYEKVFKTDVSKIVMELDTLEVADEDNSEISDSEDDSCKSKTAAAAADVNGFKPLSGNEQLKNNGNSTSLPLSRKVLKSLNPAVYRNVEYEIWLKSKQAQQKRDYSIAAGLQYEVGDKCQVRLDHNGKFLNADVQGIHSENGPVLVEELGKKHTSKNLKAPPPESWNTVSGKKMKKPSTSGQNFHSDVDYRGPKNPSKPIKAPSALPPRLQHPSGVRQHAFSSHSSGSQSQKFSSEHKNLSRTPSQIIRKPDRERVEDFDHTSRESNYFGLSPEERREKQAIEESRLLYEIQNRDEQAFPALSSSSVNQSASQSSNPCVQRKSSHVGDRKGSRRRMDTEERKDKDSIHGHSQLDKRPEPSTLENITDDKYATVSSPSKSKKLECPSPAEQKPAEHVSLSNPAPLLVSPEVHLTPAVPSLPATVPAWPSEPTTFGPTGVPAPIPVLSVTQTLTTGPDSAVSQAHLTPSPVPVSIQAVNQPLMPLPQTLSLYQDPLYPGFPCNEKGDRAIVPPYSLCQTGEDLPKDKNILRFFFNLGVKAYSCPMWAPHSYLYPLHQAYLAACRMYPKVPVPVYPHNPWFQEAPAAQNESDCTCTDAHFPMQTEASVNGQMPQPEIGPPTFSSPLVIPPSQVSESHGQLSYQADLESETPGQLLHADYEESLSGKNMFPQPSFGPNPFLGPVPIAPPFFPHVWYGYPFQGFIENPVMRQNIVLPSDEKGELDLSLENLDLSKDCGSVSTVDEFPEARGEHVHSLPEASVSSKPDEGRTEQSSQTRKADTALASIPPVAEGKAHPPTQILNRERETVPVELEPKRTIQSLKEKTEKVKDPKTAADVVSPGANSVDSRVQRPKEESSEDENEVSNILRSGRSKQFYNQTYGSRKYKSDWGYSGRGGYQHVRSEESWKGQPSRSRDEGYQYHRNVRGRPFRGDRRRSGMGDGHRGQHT
Outline: as §1

[9] = target: T5, OTUD5 (UniProt Q96G74)
T5 sequence (whole entry): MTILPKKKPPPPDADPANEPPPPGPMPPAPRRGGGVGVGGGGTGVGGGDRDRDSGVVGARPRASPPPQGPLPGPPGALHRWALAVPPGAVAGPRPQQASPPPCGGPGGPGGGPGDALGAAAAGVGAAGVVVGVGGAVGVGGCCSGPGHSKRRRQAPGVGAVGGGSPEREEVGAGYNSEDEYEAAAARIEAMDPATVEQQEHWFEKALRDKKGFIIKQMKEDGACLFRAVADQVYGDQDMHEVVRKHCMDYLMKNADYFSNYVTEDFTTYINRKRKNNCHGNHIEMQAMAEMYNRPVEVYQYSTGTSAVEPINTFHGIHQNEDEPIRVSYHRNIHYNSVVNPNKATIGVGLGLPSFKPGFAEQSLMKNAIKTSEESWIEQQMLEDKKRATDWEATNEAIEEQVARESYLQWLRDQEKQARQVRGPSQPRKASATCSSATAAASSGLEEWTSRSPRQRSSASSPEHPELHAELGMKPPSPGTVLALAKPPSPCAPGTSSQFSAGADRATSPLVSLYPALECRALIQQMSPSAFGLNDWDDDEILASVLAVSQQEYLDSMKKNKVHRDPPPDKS
Outline: as §1

Measured: log2 ratio of Biotin-Ahx-Ub-VS probe labelling

Sequence of EIF3H (O15372 whole entry): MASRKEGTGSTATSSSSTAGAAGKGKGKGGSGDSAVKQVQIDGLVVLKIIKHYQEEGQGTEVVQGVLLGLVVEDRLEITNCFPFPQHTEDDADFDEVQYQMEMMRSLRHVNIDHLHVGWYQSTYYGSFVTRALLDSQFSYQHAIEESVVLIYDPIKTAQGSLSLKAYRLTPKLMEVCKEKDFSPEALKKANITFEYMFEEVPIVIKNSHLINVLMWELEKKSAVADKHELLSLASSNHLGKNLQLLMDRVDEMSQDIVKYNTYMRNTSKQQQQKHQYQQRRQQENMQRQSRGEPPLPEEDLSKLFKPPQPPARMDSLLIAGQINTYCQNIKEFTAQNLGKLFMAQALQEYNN
Sequence of OTUB1 (Q96FW1 whole entry): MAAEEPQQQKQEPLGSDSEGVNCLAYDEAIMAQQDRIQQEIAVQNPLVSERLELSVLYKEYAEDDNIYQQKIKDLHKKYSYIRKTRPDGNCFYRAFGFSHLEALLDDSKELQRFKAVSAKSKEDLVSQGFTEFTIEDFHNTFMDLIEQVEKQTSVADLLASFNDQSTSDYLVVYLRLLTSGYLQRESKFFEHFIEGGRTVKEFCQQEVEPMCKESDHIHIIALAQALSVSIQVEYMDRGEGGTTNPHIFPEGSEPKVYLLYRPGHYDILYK
Sequence of ATXN3 (P54252 whole entry): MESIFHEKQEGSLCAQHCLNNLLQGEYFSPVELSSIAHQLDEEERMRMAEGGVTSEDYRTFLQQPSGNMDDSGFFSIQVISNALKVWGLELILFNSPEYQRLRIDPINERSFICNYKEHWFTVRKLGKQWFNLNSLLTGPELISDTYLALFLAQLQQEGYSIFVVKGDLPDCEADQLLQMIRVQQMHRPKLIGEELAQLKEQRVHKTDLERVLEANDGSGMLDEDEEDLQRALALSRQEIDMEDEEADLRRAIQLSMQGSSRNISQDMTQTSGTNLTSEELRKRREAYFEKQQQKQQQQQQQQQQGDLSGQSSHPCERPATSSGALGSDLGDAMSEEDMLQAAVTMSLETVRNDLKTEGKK
Sequence of EIF3F (O00303 whole entry): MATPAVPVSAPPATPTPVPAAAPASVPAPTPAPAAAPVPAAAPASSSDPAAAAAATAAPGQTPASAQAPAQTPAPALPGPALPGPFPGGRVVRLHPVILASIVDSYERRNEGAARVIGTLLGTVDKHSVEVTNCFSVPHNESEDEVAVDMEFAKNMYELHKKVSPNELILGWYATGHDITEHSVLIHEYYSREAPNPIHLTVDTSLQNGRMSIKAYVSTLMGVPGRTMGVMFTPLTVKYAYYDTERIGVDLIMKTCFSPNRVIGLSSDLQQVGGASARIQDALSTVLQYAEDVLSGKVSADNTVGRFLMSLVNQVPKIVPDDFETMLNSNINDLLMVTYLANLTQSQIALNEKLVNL

N#Cc1cnn(-c2ccccc2)c1NC(=O)CCl
inactive: [1] 0.0569 | [4] -0.258 | [5] 0.233 | [6] -0.0309 | [7] -0.0957 | [8] -0.641 | [9] -0.526
active: [2] -1.2 | [3] -4.3
